Compound activity (PubChem)
TDP1 cell noCPT – qHTS for Inhibitors of human tyrosyl-DNA phosphodiesterase 1 (TDP1): qHTS in cells in absence of CPT | DT40 Tdp1-/- hTDP1 cells, no CPT, ATP luminescence, 48 h | Potency, µM (series often up to 46.2 µM), for inactives: at the top dose activity change, negative = growth inhibition, usual class: inhibitors | hit rate 15% among 420,000; further: potency means the concentration at half of the fitted maximal effect; nearly all actives have a fitted effect of over 55% in size
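Seeded 400 DT40-hTDP1 cells/well (vehicle DMSO, no 20 nM CPT); pinned compounds; ≥48 hr at 37 °C; CellTiter-Glo luminescence as viability measure.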
HT1080 IDH1KD tx – kills HT-1080 cells with IDH1 knockdown; HT-1080 IDH1 knockdown viability, ATP luminescence, 48 h; hit rate 2% among 360,000; Potency, µM (titrated, usually from 46.1 µM), for the others: at the highest dose activity, negative = toxicity, hits mostly cytotoxic;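 further: potency means the concentration at half of the fitted maximal effect; 0% = DMSO wells and -100% = cell-free medium wells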
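CellTiter-Glo luminescence after 48 h compound exposure at 37 degrees C of IDH1-knockdown HT-1080 cells in 5% FBS RPMI. %Activity scaled between DMSO wells and cell-free media wells, with curves fitted and assigned curve classes.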
IL-1B inflam inh – inflammasome signaling inhibition, IL-1 beta readout; THP-1 LPS/ATP IL-1B secretion, AlphaLISA, 16 h; stronger effect = lower value; activity change, % at 57.5 µM; hit rate 4.7% among 360,000; in the data active means activity change below about -50%; inconclusive means mostly about -30% to -49%
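Secreted IL-1B measured by AlphaLISA bead assay after 16 h compound exposure of THP-1 cells; compounds (final up to 57.5 uM) added 1 h before LPS (250 ng/mL) and ATP (1.25 mM) stimulation; lower signal means less secretion.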
TDP1 cell CPT – DT40-hTDP1 cell growth loss with CPT. AID 686979. chicken DT40 Tdp1-/-;hTDP1 cells + 20 nM CPT, ATP luminescence, 48 h. Potency, µM (titrated, usually from 46.2 µM), for inactives: top-dose activity change, negative = growth inhibition, actives largely listed as inhibitors. hit rate 12% among 420,000; further: potency means the concentration at half of the fitted maximal effect; nearly all actives have a fitted effect of over 55% in size
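Chicken DT40 Tdp1-/- cells stably complemented with human TDP1 were seeded at 400 cells/well in medium containing 20 nM camptothecin, exposed to pin-transferred compounds, and grown at 37 °C for at least 48 hr. Viability was read as ATP luminescence.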
HT1080NT lethal – kills 2HG-producing HT-1080-NT fibrosarcoma cells. HT-1080-NT fibrosarcoma viability, CellTiter-Glo ATP luminescence, 48 h. Potency, µM (titrated, usually from 46.1 µM), for inactives: at the highest dose activity, negative = less viability, hits mostly cytotoxic. hit rate 1.6% among 360,000. AID 686970;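 further: NT is the 2HG producing partner of a matched IDH1 knockdown line; potency means the concentration at half of the fitted maximal effect; 0% = DMSO-treated cells and -100% = media-only wells without cells; nearly all actives have a fitted effect of over 55% in size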
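Luminescent CellTiter-Glo readout after 48 hours of compound exposure at 37 degrees C defined viability of HT-1080-NT cells. Activity was normalized to DMSO wells and cell-free media wells; concentration-response curves were fitted and assigned curve classes.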
The depositor's hits bear a star; ? = inconclusive; / = not tested or not shown; ! = a repeat was not active; [ ] = remark or other dose. Sampled rows, rich in hits. Any-hit rate of the full collection: about 19%. Unless noted, the call rests on the fitted dose curve; in most records, active means well fitted curve in the direction sought with a large enough effect; inconclusive means small, poorly fitted or top-dose-only effect, or another doubt; inactive means no such curve, though single readings can be large; an effect the other way counts as inactive or inconclusive. Unless noted, on the % scale 0 is the no-effect control and ±100 the full control effect.

SMILES | TDP1 cell noCPT | HT1080 IDH1KD tx | IL-1B inflam inh | TDP1 cell CPT | HT1080NT lethal
CCc1ccc(Nc2ncnc3c2cnn3-c2cc(Cl)ccc2C)cc1 | -81% | / | / | ? | /
CC(=O)Nc1cc(C(=O)N2CCCC2)ccc1Sc1ccc(C)cc1 | ? | -2% | 11 | ? | -1%
Cc1cc(Br)ccc1SCC(=O)OC/C(O)=C(\C#N)c1nc2ccccc2[nH]1 | 21µM* | 0% | 0 | ? | 0%
Cc1ccc(NC(=O)c2ccc(-c3cc(Cl)ccc3Cl)o2)c(C)c1 | ? | -6% | -17 | 21µM* | -12%
CCC(NC(=O)c1cc(COc2cncc(Cl)c2)on1)c1ccncc1 (centres undefined) | ? | -1% | -24 | ? | -3%
Cc1cccc(N2CCN(S(=O)(=O)c3ccc4c(c3)NC(=O)CO4)CC2)c1C | -16% | -6% | 34 | ? | -23%
Cc1cc2nc(-c3ccc(Cl)cc3)cc(C(F)(F)F)n2n1 | -24% | / | / | -29% | /
COc1cccc(C(=O)N2N=C(c3cccc(OC)c3)CC2(O)C(F)(F)F)c1 (centres undefined) | ? | 0%[9.24 µM] | -2 | ? | -27%
COc1ccc(C[C@H](N)C(=O)N[C@H]2[C@@H](O)[C@H](n3cnc4c(N(C)C)ncnc43)O[C@@H]2CO)cc1 | 8.2µM*! | 11% | -90* | -25% | 4%
Cc1cc2c(=O)n(CC(=O)N3CCN(c4ccc(F)cc4)CC3)cnc2s1 | ? | 8% | -19 | -25% | 3%
CC1CCCN(C(=O)C(Cc2ccccc2)n2cccc2)C1 (centres undefined) | -11% | -8% | -30 | 15µM* | -7%
Cc1c(/C=C2\NC(=O)NC2=O)c2ccccc2n1C | -13% | -13% | 27 | 5% | -15%
CC(C)(C)OC(=O)N1CCC(C(=O)Nc2cccc(C(=O)NCCCCc3ccccc3)c2)CC1 | ? | -2% | 25 | ? | 2%
CCN1CCOC(=O)C1CC(=O)Nc1cc(C)ccc1OC (centres undefined) | 2.6µM* | / | / | 5.2µM* | /
O=C(c1cc(COc2ccc(F)cc2Cl)on1)N1CCCCCC1 | ? | -1% | -7 | ? | -7%
CSc1ncccc1C(=O)NCCN1Cc2ccccc2OC(c2ccccc2F)C1 (centres undefined) | ? | / | / | 12%[9.04 µM] | /
Cc1ccc(NC(=O)c2c(C(F)(F)F)nn(C)c2SCc2ccc(Cl)cc2)cc1C | 23µM* | ? | -21 | 26µM* | ?
O=S(=O)(Nc1ccccc1OC(F)F)c1ccc(S(=O)(=O)N2CCCC2)cc1 | ? | -2% | 21 | ? | -2%
CON1C(=O)C(=O)N(OC)C(C)(C)C1(C)C | -10% | 15% | 13 | -16% | 13%
COc1ccc(OC)c(NC(=O)c2cc3n(n2)C(C(F)(F)F)CC(c2ccc4c(c2)OCO4)N3)c1 (centres undefined) | ? | ? | -61* | ? | ?
Cc1ccc(NC(=O)CCCOc2ccccc2)cc1S(=O)(=O)N1CCOCC1 | ? | -1% | 10 | ? | -3%
O=C(C[C@H]1C[C@@H]2c3cc(NC(=O)Nc4ccccc4F)ccc3O[C@@H]2[C@H](CO)O1)NCc1ccccn1 | 16µM* | 0% | -1 | ? | -7%
CN(C)c1ccc(/C=C/c2ccnc3c(-c4ccccc4)cccc23)cc1 | ? | / | / | 11µM* | /
Cc1ccc(NC(/C=C/N(C)C)=C/C(=O)C(F)(F)F)c(C)c1 | 16µM* | -17% | 7 | 16µM* | -25%
Cc1ccc(C2SCC(=O)N2Cc2ccccc2)cc1 (centres undefined) | -15% | -9% | 6 | ? | -1%
SMILES | TDP1 cell noCPT | HT1080 IDH1KD tx | IL-1B inflam inh | TDP1 cell CPT | HT1080NT lethal
COc1ccc(C(=O)Nc2ccccc2C(=O)NCCN2CCOCC2)cc1OC | 8% | 2% | ? | 9% | 0%
COc1ccc(SC[C@H](CC(C)C)N2CCN(CCc3ccccc3)CCC2=O)cc1 | 18µM* | -21% | -1 | 15µM* | ?
COc1ccc(N=C2NC(=O)/C(=C\C=C\c3ccco3)S2)cc1 | ? | -2% | -63* | ? | -3%
COc1cc(/C=C2\CC/C(=C\c3cc(OC)c(OC)c(OC)c3)C2=O)cc(OC)c1OC | 10µM* | -3% | -60* | ? | -4%
CN1/C(=C/C=C/c2n(C)c3cc([N+](=O)[O-])c([N+](=O)[O-])cc3[n+]2C)C(C)(C)c2ccccc21 | 3.7µM* | ? | -52* | ? | ?
O=C(NC1CCSc2ccccc21)c1ccccc1Br (centres undefined) | -1% | 7% | -8 | -26% | 14%
Cc1cccc(NC(=O)CNC(=O)Cn2ncc(Cl)c(Cl)c2=O)c1C | 9.2µM* | 7.3µM* | -100* | 12µM* | 26µM*
COc1ccc(C(CC(=O)N2CCOCC2)c2c(OC)cc(OC)c3ccc(=O)oc23)cc1 (centres undefined) | -14% | 7% | 13 | 9% | -2%
COc1ccc(-c2cc(NC=O)c3ncc(-c4ccc(OC)c(OC)c4)n3c2)cc1 | 1µM* | 0.58µM* | -11 | 0.73µM* | 1µM*
O=c1c2ccccc2sn1-c1ccc(Cl)c(S(=O)(=O)N2CCOCC2)c1 | 3.2µM* | / | / | 1.4µM* | /
N/C(=N\OS(=O)(=O)c1ccc(Cl)cc1)c1ccccn1 | 16µM* | -11% | 84 | ? | -6%
OC(CN1CCN(c2ncc(C(F)(F)F)cc2Cl)CC1)c1ccccc1 (centres undefined) | ? | 9% | 4 | ? | -22%
NC(=O)CC(NC(=O)Cc1ccc(Br)cc1)c1ccc(NC2CCCCCC2)c([N+](=O)[O-])c1 (centres undefined) | ? | 10% | ? | 18µM* | 5%
O=C(NCCCN1CCOCC1)c1cc(-c2cccc(Br)c2)nc2ccccc12 | ? | ? | -64* | ? | -28%
O=C(NCCCO)/C(=C/c1ccc(-c2cccc([N+](=O)[O-])c2)o1)NC(=O)c1ccccc1 | -25% | ? | -17 | 0% | -29%
COc1cc2c(C(=O)NCc3ccc(C)o3)cn(CC(C)C)c(=O)c2cc1OC | ? | -9% | 5 | -23% | -4%
CCOC(=O)CN1C(=O)C(C)(C)Oc2ccc(C(=O)Nc3ccccc3OC)cc21 | 23µM* | 0% | 36 | 16µM* | 9%
CCOc1ccccc1C(=O)NC(C)c1ccc2c(c1)OCO2 (centres undefined) | ? | ? | 17 | 18µM* | ?
Cc1ccc2c(c1)c1c3n2CCN(C(=O)CN2CCN(C)CC2)C3CCC1 (centres undefined) | 16µM* | ? | -22 | ? | 23µM*
